The list is not random: actives were taken first. Their share in the collection is about 11%.
HTT aggregate: qHTS Multiplex Assay to Identify Dual Action Probes in a Cell Model of Huntington: Aggregate Formation (GFP); PC12 HttQ103-GFP aggregates, Acumen cytometry, 40 h; Potency, µM (highest dose often 46.1 µM), for the others: top-dose activity change, negative = inhibition, actives largely listed as inhibitors; actives 1.1% (n = 220,000); AID 1688, 2009; also: potency is read from the fitted curve at half-maximal effect; % is scaled to controls: 0 for no effect and ±100 for the full control effect; nearly all actives have a fitted effect of over 60% in size
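Quantitative HTS on tebufenozide-induced (100 nM) PC12 cells stably expressing polyQ103 Huntingtin exon 1–GFP. Reduction of bright GFP aggregates, detected by laser scanning cytometry after lysis, identified actives across the titration.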
PNC assembly inh: High Content Assay for Compounds that inhibit the Assembly of the Perinucleolar Compartment. PC3M PTB-GFP, PNC prevalence imaging, 16 h; stronger effect = lower value. AID 2417, 2010. actives 3.1% (n = 140,000). activity change (PNC), negative = inhibition, % at 10 µM;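 active = readout at or below -70, meaning at least 70% loss of cells showing the perinucleolar compartment, a nuclear body marking cancer cells; inconclusive = readout between -30 and a set limit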;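 also: plate controls were DMSO wells for no effect and camptothecin positive control wells for full effect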
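Read-out is percentage of cells bearing a perinucleolar compartment, from automated 20x imaging of fixed, Hoechst-stained PC3M PTB-GFP cells. Cells were seeded 4 h, then exposed 16 h to compound (23 nl of library stock) in duplicate plates.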
ALDH1A1 block: qHTS Assay for Inhibitors of Aldehyde Dehydrogenase 1 (ALDH1A1); Aldehyde dehydrogenase 1A1 (Homo sapiens), P00352; Purified ALDH1A1, NADH fluorescence, propionaldehyde substrate; Potency, µM (series often up to 75.3 µM), for the others: at the highest dose activity, negative = inhibition, usual class: inhibitors; actives 7.3% (n = 220,000); AID 1030, 2008; active = well fitted inhibition curve with a large enough effect, not every such curve was filed as active; inconclusive = small, poorly fitted or top-dose-only effect, or another doubt; inactive = no such curve, though single readings can be large or run the other way;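 also: potency is read from the fitted curve at half-maximal effect; plate controls were no enzyme wells and a reference inhibitor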
HPGD inh: qHTS Assay for Inhibitors of HPGD (15-Hydroxyprostaglandin Dehydrogenase). 15-hydroxyprostaglandin dehydrogenase [NAD(+)] (Homo sapiens), P15428. purified HPGD, NADH fluorescence kinetic, PGE2 substrate. Potency, µM, for inactives: at the top dose activity change, negative = inhibition, hits mostly inhibitors. actives 4.3% (n = 150,000). AID 894, 2007; active = well fitted inhibition curve with a large enough effect, not every such curve was filed as active; inconclusive = small, poorly fitted or top-dose-only effect, or another doubt; inactive = no such curve, though single readings can be large or run the other way; also: potency is read from the fitted curve at half-maximal effect; % is scaled to controls: 0 for no effect and ±100 for the full control effect
Target sequence (P15428 whole entry, looked up): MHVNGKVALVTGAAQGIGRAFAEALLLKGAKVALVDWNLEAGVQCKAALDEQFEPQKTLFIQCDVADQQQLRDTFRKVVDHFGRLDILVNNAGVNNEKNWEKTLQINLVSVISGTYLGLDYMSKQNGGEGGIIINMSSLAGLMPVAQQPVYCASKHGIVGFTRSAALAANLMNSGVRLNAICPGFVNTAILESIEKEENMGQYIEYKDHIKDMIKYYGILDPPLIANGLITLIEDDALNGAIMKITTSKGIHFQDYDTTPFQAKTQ
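20 nM HPGD preincubated 15 min at room temperature with compound in 50 mM Tris-HCl pH 8, 0.01% Tween 20. Started with 1 mM NAD+ and 30 uM prostaglandin E2; NADH fluorescence (360/450 nm) read 5 times over 30-s intervals, last minus first.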
HTT cytoprotect: qHTS Multiplex Assay to Identify Dual Action Probes in a Cell Model of Huntington: Cytoprotection (ATP); actives 0.14% (n = 230,000); Potency, µM (top dose mostly 56.4 µM), for the others: cytoprotection (ATP increase), usual class: activators; PC12 HTT-Q103 induced, cytoprotection, ATP luminescence, 40 h; also: potency is read from the fitted curve at half-maximal effect; % of control where 0% means no effect; nearly all actives have a fitted effect of over 45% in size
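Cells were plated at 1500 per well in phenol red-free DMEM with 5% equine and 5% calf serum. Tebufenozide (100 nM final) and compounds were added, then ATPlite reagent, and luminescence was read.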
RGS12 GoLoco inh: qHTS Assay for Inhibitors of RGS12 GoLoco Motif Activity (Red Fluorophore) | Guanine nucleotide-binding protein G(i) subunit alpha-1 (Homo sapiens), P63096 | Gai1:RGS12 GoLoco peptide FP, rhodamine, 10 min | Potency, µM (doses to about 61.6 µM), for inactives: at the top dose activity, negative = inhibition, actives largely listed as inhibitors | actives 0.44% (n = 230,000); active = well fitted inhibition curve with a large enough effect, not every such curve was filed as active; inactive = no such curve, though single readings can be large or run the other way; also: potency is read from the fitted curve at half-maximal effect; % is scaled to controls: 0 for no effect and ±100 for the full control effect; nearly all actives have a fitted effect of over 30% in size
Numbers without * were called inactive; [ ] = remark or other dose. Unless noted, calls follow the shape of the dose curve; as a rule, active = well fitted curve in the direction sought with a large enough effect; inconclusive = small, poorly fitted or top-dose-only effect, or another doubt; inactive = no such curve, though single readings can be large; an effect the other way counts as inactive or inconclusive.

How did Cc1sc(NC(=O)CCl)c(C(=O)c2ccccc2)c1C do in these assays?
HTT aggregate: inconclusive; PNC assembly inh: -6.7; ALDH1A1 block: 0.708µM*; HPGD inh: 28.2µM*; HTT cytoprotect: -57.3%[10 µM]; RGS12 GoLoco inh: -11.4%

Results for O=C(Cc1cnn(-c2ccccc2)c1)c1ccc(O)c(O)c1O ?
HTT aggregate: 7.2%; PNC assembly inh: 59.5; ALDH1A1 block: 3.16µM*; HPGD inh: 28.2µM*; HTT cytoprotect: -2.0%; RGS12 GoLoco inh: 1.5%

How did Cc1ccccc1NC(=O)c1csc2c1CCCC2 do in these assays?
HTT aggregate: -10.1%; PNC assembly inh: 21.9; ALDH1A1 block: inconclusive; HPGD inh: 15.8µM*; HTT cytoprotect: -37.1%[10 µM]; RGS12 GoLoco inh: -1.0%

How did CCCn1nnnc1SCC(=O)N1CCN(C(=O)c2ccco2)CC1 do in these assays?
HTT aggregate: -0.5%; PNC assembly inh: 13.7; ALDH1A1 block: inconclusive; HPGD inh: -11.2%; HTT cytoprotect: 2.4%[10 µM]; RGS12 GoLoco inh: 0.1%

Results for Cc1nc(N2CCN(C(=O)CCC(=O)O)CC2)c2c(C)c(C)sc2n1 ?
HTT aggregate: -24.1%; PNC assembly inh: 14.9; ALDH1A1 block: 3.9%; HPGD inh: 35.5µM*; HTT cytoprotect: -4.1%[10 µM]; RGS12 GoLoco inh: -5.4%

Results for CC(=O)CSc1nc(N)c(C#N)c(-c2cccs2)c1C#N ?
HTT aggregate: 14.1µM*; PNC assembly inh: -20.2; ALDH1A1 block: inconclusive; HPGD inh: -19.3%; HTT cytoprotect: 23.7%; RGS12 GoLoco inh: 2.3%

How did COc1cccc(Cn2c(=O)c(-c3ccc(F)c(F)c3)nc3cncnc32)c1 do in these assays?
ALDH1A1 block: 9.4%; HPGD inh: -20.8%; HTT cytoprotect: -75.2%; RGS12 GoLoco inh: 3.7%

Results for CCCc1cc(-c2n[nH]c(=S)n2C(C)c2ccccc2)cs1 (configuration not stated) ?
HTT aggregate: inconclusive; PNC assembly inh: 28.2; ALDH1A1 block: inconclusive; HPGD inh: 12.6µM*; HTT cytoprotect: 9.1%; RGS12 GoLoco inh: 3.3%

How did Cc1ccc(C2CC(=O)NC(SCCC(C)C)=C2C#N)cc1 (configuration not stated) do in these assays?
HTT aggregate: -18.7%; PNC assembly inh: 0.8; ALDH1A1 block: 12.6µM*; HPGD inh: inconclusive; HTT cytoprotect: -1.2%; RGS12 GoLoco inh: 0.5%

Results for COc1cc(/C=N/NS(=O)(=O)c2ccc(C)cc2)ccc1OCc1ccc(C(=O)O)cc1 ?
HTT aggregate: 14.6%; ALDH1A1 block: inconclusive; HTT cytoprotect: -45.2%; RGS12 GoLoco inh: 4.9%

What do the screens show for `O=C(O)c1cccc(-n2cccc2/C=C2/NC(=O)N(Cc3ccccc3F)C2=O)c1`?
HTT aggregate: 26.9%; ALDH1A1 block: 14.1µM*; RGS12 GoLoco inh: 1.8%

What do the screens show for `O=C(O)c1ccc(NC2=C/C(=N/S(=O)(=O)c3ccccc3)c3ccccc3C2=O)cc1`?
HTT aggregate: 15.8µM*; ALDH1A1 block: inconclusive; HTT cytoprotect: -179.7%; RGS12 GoLoco inh: 0.9%

What do the screens show for `CN(C)/C=N/c1c(C#N)nnn1Cc1ccccc1`?
HTT aggregate: -13.1%; PNC assembly inh: inconclusive; ALDH1A1 block: inconclusive; HPGD inh: 20µM*; HTT cytoprotect: -79.5%; RGS12 GoLoco inh: -9.3%

Results for O=C(CSc1n[nH]c(=O)[nH]c1=O)c1ccc([N+](=O)[O-])cc1 ?
HTT aggregate: -1.4%[9.22 µM]; HTT cytoprotect: 14.7%[10 µM]; RGS12 GoLoco inh: -11.2%

What do the screens show for `C=CC[C@@H]1C=C[C@H](O/N=C(\C)CCN2CCc3nc(CC)c(CC)cc3C2)[C@H](CO)O1`?
ALDH1A1 block: 9.9%[13.5 µM]; HTT cytoprotect: -1.8%[10 µM]
